# Experimental data as given in the supplement of paper PMC3334620.
# The full ranking holds about 33,000 sequences; the median of “E-score (-0.5 to 0.5)” is about -0.012, and the highest 2% start at about 0.29. The sample as a whole holds a higher share of the highest values than the screen did.
# Molecular target: T1, Ybr033w (UniProt P38073)
# T1 sequence: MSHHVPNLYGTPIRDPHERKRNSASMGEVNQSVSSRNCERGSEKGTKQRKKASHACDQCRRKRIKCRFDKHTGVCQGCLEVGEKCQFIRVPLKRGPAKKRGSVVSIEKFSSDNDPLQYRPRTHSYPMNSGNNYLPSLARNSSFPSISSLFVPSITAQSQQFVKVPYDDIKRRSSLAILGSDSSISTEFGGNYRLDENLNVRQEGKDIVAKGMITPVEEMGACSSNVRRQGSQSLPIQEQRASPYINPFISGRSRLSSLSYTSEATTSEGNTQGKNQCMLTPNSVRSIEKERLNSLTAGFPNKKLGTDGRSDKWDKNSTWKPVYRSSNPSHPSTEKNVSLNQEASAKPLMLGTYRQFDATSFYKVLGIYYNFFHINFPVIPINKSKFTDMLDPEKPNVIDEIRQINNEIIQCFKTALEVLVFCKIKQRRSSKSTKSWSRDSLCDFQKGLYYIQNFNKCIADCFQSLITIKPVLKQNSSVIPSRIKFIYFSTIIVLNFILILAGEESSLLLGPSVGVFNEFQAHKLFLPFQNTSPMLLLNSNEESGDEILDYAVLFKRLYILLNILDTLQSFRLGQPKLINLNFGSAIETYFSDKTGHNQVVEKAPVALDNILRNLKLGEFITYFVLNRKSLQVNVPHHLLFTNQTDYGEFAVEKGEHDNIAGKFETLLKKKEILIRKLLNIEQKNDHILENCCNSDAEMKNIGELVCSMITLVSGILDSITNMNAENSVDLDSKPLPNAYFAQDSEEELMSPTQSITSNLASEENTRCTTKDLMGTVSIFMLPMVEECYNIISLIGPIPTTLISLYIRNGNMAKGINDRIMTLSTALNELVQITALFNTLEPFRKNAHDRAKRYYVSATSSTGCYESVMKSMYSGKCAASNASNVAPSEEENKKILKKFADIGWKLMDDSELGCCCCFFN
# Assay: PBM E-score (8-mer binding enrichment) (E-score (-0.5 to 0.5)); higher = stronger / more preferred TF binding
# Conditions: protein concentration: 200 nM; construct: GST-full length
# Description: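 Universal 'all 10-mer' protein binding microarrays (Agilent AMADID 015681) probed with GST-tagged S. cerevisiae TFs (full-length or DBD) made by in vitro transcription/translation (PURExpress), about 100-200 nM. Bound TF was detected with fluorescent anti-GST. Each ungapped 8-mer (which stands for itself and its reverse complement) is scored by the PBM enrichment score (E-score), a modified Wilcoxon-Mann-Whitney statistic from -0.5 to +0.5, computed with the Universal PBM Analysis Suite. Scale: above 0.35 generally sequence-specific binding.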
row,Sequence,PBM E-score
1,AATGATTA,0.251
2,AGCCCACG,-0.202
3,AGATCAAC,0.0509
4,AATATTAA,0.349
5,TAGATTAA,0.312
6,CAAGAACC,0.137
7,CCAGCGAC,-0.116
8,ATATTAAA,0.355
9,AAGTCTTA,-0.00514
10,ATGGCAAG,-0.0226
11,ATAGGTTC,0.143
12,CATTAACA,0.139
13,GATACCAC,0.066
14,GAAGATGC,-0.106
15,TGGATTAA,0.38
16,ATTCCGAA,0.32
17,GTAATTAC,0.218
18,GGAAAACA,0.17
19,CCTCCAGG,-0.322
20,GACAGAGA,-0.066
21,AAGAAAAT,0.331
22,AGCTAGAG,-0.0778
23,GCGCGAGC,-0.21
24,AACAGTGA,-0.0153
25,TACAAGCA,0.189

row,Sequence,PBM E-score
1,CTCATTTA,0.0742
2,TAATCTAA,0.236
3,CCAGGGCA,-0.266
4,ACAGAAGA,0.0639
5,AAATAATC,0.341
6,AGAATAAA,0.312
7,CGGTGATA,0.178
8,TTATTCAA,0.253
9,AGAATAAG,0.14
10,ATAATCTC,0.293
11,GGTGAGAC,0.0001
12,ACCAAAAA,0.332
13,CATAGTTC,-0.0864
14,AGAAAAAT,0.269
15,TAAACTGA,0.136
16,CCTGCCAG,-0.2
17,AAAATCAT,0.31
18,GCGGATAC,0.0188
19,ATTAGAGA,0.115
20,TACTAATA,0.185
21,TAGGAATA,0.194
22,ATCCGGGG,0.181
23,ATTCCACC,0.208
24,AGTACCGG,-0.182
25,CAGCTACA,0.0259

row,Sequence,PBM E-score
1,AATTTCCC,0.226
2,AAAAGTTG,0.133
3,ATTTAGTA,0.376
4,ACGAGTGC,-0.0558
5,ACGACCAT,-0.108
6,AATGATAT,0.298
7,AGATCGAG,0.0958
8,CACTAATG,0.0973
9,CCTCCAAG,-0.176
10,AGAACGTA,0.0159
11,AAATTAGT,0.206
12,ATGATCCA,0.162
13,TATCACCA,0.0892
14,GACATATA,0.185
15,GACCTCCC,-0.249
16,ATTCCACG,-0.0625
17,AAGCTTAC,0.0655
18,AAATATCC,0.273
19,AATAGTCC,-0.0436
20,AGTTTTTC,0.295
21,CCACGCTC,-0.126
22,CGGGATTC,-0.0497
23,CCACCGGA,0.172
24,AATATGAG,0.245
25,TATTAAAA,0.312

row,Sequence,PBM E-score
1,ACACCGAT,-0.185
2,AGAATAAT,0.163
3,GGGATAAC,0.00039
4,CCAAGAAA,0.167
5,TGAATAAA,0.195
6,AGAAATAC,0.104
7,GGGAATCA,0.0407
8,GACGACAA,0.293
9,CACCTCAC,0.0264
10,GCGGAAGA,0.236
11,ATACGCCG,-0.149
12,AAAAAAGT,0.353
13,GAATAACA,0.367
14,GTGGATAA,0.169
15,AATTTTCC,0.468
16,CTTAATAA,0.182
17,AGCTAAGG,-0.119
18,ATAGTGCG,0.0631
19,CAACGATA,0.187
20,AAGGGCAG,-0.151
21,AGTCAAAT,0.188
22,CTTCCGGA,0.274
23,CTCACTTA,0.0375
24,ATTAATGC,0.22
25,TACTACTA,0.335

row,Sequence,PBM E-score
1,AGATGAAC,0.131
2,ATCTTCCG,0.438
3,GATAAGTA,0.205
4,ACGATTAA,0.141
5,AGGGAAAA,0.296
6,ATCCGGAC,-0.0654
7,ACTTGATG,0.218
8,AAATAGTG,0.292
9,AGAACATA,0.192
10,CTCATCCC,-0.189
11,CTTCTCCA,-0.214
12,TTCCACAA,0.314
13,CTGGATAA,0.316
14,CCAAATTA,0.269
15,AGCATAAA,0.141
16,AATAGTTG,0.207
17,AACTATAT,0.335
18,GTCTTGCA,0.0132
19,AGCAGTGG,0.0536
20,ACTTATAT,0.328
21,ATCTTCTC,0.0573
22,ACTGCTAC,0.0898
23,CCGAAATC,0.0136
24,CATTATCA,0.138
25,GGAAATCC,-0.00538

row,Sequence,PBM E-score
1,AGAACAAA,0.33
2,ACGGGTAT,0.0865
3,ACATAGCG,0.0674
4,ACTCAACA,0.146
5,ACAATATA,0.264
6,GCGCGCGA,0.111
7,AATATACT,0.279
8,CGGCTATA,-0.0713
9,AGAAAGTC,0.173
10,ATAATCCA,0.327
11,CCGCGCAC,-0.0688
12,AAGTTAGA,0.235
13,AATTATAC,0.284
14,GGTGCACC,-0.253
15,TAATTAAA,0.276
16,AATTTATC,0.398
17,ATGTGGCG,-0.018
18,ACCTGGGC,-0.362
19,GCGCACAA,-0.0152
20,CAAGGTGA,-0.103
21,CCATTAGA,-0.14
22,AGTATTTG,0.159
23,GGGATCAA,0.242
24,TTTAAAAA,0.149
25,CGAATAAC,0.07

row,Sequence,PBM E-score
1,ATTATGTC,0.17
2,GTATTTAA,0.267
3,ACTATATA,0.309
4,AAACTACG,0.0517
5,TGATACCA,0.092
6,GGGGAAAA,0.208
7,GATCTGCA,-0.215
8,GGCTGTAA,-0.0501
9,ATCTACTC,0.127
10,AAATGATA,0.345
11,ACTTAATC,0.275
12,TCCAATCA,0.0621
13,CCAAGCGA,-0.0712
14,GTAAACAA,0.298
15,AGCTCTTC,0.0781
16,GGGATTGA,-0.148
17,GAGAATGA,0.122
18,CGGAGAAG,-0.166
19,AGCACAAG,-0.0143
20,AGGATAAG,-0.0801
21,GAAAACCC,-0.0428
22,CAATATTC,0.219
